# Rows were chosen to be rich in hits. Some 3.5% of all compounds tested hit in one or more screens of this group.
# SKN-1 inh – inhibitors of C. elegans SKN-1. inhibition, % at 21.8 µM. C. elegans VP596 Pgst-4::GFP/RFP ratio, acrylamide-induced, 24 h. 360,000 compounds, 0.49% hits. AID 624304;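 active means interference check ratio from 0.5 to 1.5 plus GFP to RFP signal ratio inhibition reaching or exceeding a fixed threshold, cut at about 30% in these data, passing the limit was not always enough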
# CHRM1 antagonist – human CHRM1 antagonism. CHO-K1 hM1, Fluo-8 calcium fluorescence, ACh EC80 antagonist. inhibition, % at 3 µM. 360,000 compounds, 1.3% hits;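 active means percent inhibition above its own plate's cutoff, namely the mean of that plate's compound wells plus 3 SD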;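 further: peak over basal fluorescence ratio during 140 s after agonist addition; 0% = ACh EC80 plus DMSO and 100% = DMSO alone without agonist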
# Target sequence (P11229 whole entry, looked up): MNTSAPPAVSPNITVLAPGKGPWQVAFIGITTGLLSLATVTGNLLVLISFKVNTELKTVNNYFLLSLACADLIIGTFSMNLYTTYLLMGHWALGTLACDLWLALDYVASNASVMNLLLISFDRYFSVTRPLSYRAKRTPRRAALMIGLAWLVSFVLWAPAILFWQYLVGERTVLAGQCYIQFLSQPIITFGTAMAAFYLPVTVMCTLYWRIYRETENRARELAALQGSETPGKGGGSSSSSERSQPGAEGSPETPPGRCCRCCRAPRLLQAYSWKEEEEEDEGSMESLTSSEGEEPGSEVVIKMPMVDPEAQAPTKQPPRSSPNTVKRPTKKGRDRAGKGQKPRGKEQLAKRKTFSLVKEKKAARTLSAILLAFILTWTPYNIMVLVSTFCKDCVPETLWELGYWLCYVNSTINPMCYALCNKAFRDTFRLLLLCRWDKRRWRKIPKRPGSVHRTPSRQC
# ATG4B inhibitor – inhibitors of human ATG4B cysteine protease; Q9Y4P1; 340,000 compounds, 0.51% hits; AID 504462; inhibition, % at 8.33 µM; ATG4B cleavage of LC3-PLA2, NBD-HPC fluorescence, 1 h; in the data active means inhibition above about 40%
# Myeloid diff MLP – compounds promoting myeloid differentiation | calls only at 10 µM | 360,000 compounds, 1% hits | AID 624256 | ER-HoxA9 myeloid progenitors, lysozyme-GFP differentiation, flow cytometry;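 active means normalized GFP-positive differentiation at or above the plate's own cutoff, the solvent-only control mean plus 3 SD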;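 further: cells exposed to compound for four days before flow analysis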
# M1 PAM – human CHRM1 positive allosteric modulation; P11229; CHO-K1 hM1, Fluo-8 calcium fluorescence, ACh EC20; 0% = ACh EC20, 100% = maximal ACh; activation, % at 3 µM; 360,000 compounds, 0.088% hits; in the data active means activation above about 19%, passing the limit was not always enough
# CHRM1 agonist – agonists of human M1 muscarinic receptor; P11229; AID 588814; CHO-K1 hM1, Fluo-8 calcium fluorescence, agonist mode; 0% DMSO, 100% acetylcholine EC100; activation, % at 3 µM; 360,000 compounds, 0.33% hits;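 active means activation above the run's mean compound activation plus 3 SD, cut at about 16% in these data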;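 further: peak over basal fluorescence ratio within a 140 s kinetic read after compound addition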
# The depositor's hits bear a star; i = inactive; · = no result shown; + = active, no number.
SMILES,SKN-1 inh,CHRM1 antagonist,ATG4B inhibitor,Myeloid diff MLP,M1 PAM,CHRM1 agonist
Cc1c2ccccc2nc2c(F)c(NC(C)C)c(F)c(F)c12,12,7,2,+,-1,-3
CCCCn1c(/C=N/Nc2nc3ccccc3[nH]2)nc2ccccc21,4,18,14,+,-26,-8
Cc1ccccc1OCC(=O)NCC(c1cccs1)N1CCOCC1 (stereo not drawn),-1,12,-4,i,-2,-3
CCCc1c2c(cc3c(=O)cc(C(=O)OCC)oc13)CCCC2,19,0,-4,i,-1,-5
O=C(c1ccc(OC2CCN(CCCc3ccccc3)CC2)cc1)N1CCCC1,3,42*,1,i,-19,-7
Cn1nccc1-c1ccc(C(=O)Nc2cccc(NS(C)(=O)=O)c2)c2occc12,37*,15,·,i,-15,2
CCCCOc1ccc(-c2cc(C(F)(F)F)c(C#N)c(SCC(=O)O)n2)cc1,6,-10,34,+,9,-8
Cc1cc(C(=O)CN2C(=O)NC3(CCCc4ccccc43)C2=O)c(C)n1Cc1ccccc1 (stereo not drawn),36*,-4,-9,i,3,-4
O=C(NCc1ccccc1)C(c1ccc(-c2ccccc2)cc1)n1c(=O)c(-c2cc3ccccc3[nH]2)nc2ccccc21 (stereo not drawn),13,·,·,i,·,·
CCOC(=O)[C@]12CCCC=C1N(CCc1ccc(OC)c(OC)c1)C(=O)[C@H](CC(=O)N1CCSCC1)C2,-6,·,·,i,·,·
Cc1cc(C)nc(Nc2ccc(Cl)cc2C)n1,-3,-26,1,i,9,-4
N/C(=N/OC(=O)c1ccc(Cl)cc1)c1ncc([N+](=O)[O-])s1,8,-27,2,+,20,2
O=C1CCN(S(=O)(=O)c2ccccc2)CCN1CCOCc1cccc(F)c1,4,-24,-9,i,10,-2
COc1ccc(CCN2CC(C(=O)OCC(=O)Nc3c(C)nn(-c4ccccc4)c3C)CC2=O)cc1OC (stereo not drawn),0,-3,-7,i,3,0
C[C@H](NC(=O)c1nc[nH]c1C(=O)N[C@@H](CCCCNC(=O)OC(C)(C)C)C(=O)OC(C)(C)C)C(=O)OCc1ccccc1,-5,2,-16,i,-1,-5
CC(C)c1ccc2c(c1)C(c1cccs1)=NNC(c1ccncc1)=N2,-1,-10,-5,i,11,-3
Nc1ccc(S(=O)(=O)Nc2nc(-c3ccccc3)cc(-c3ccccc3O)n2)cc1,1,-13,·,i,2,20*
CCn1c(CSc2nnc(-c3ccncc3)n2CCOC)nc2cc(C(=O)O)ccc21,38*,-4,-10,i,9,-7
COc1ccc(NS(=O)(=O)c2ccc(C(=O)N(C)Cc3ccc(C)o3)cc2)cc1,15,-1,-3,i,4,20*
CCN(C[C@H]1N[C@@](CC)(C(=O)OC)[C@H]2C(=O)N(C)C(=O)[C@@H]12)C(=O)NC(C)C,15,-2,-10,i,5,-1
Nc1nc2ncccc2cc1C(=O)NC1CCCCC1,-5,·,·,i,·,·
CCOC(=O)C1CCCN(C(=O)c2ccc3sccc3c2)CC1 (stereo not drawn),6,-22,·,i,15,-8
Cn1cc(CN2CCN(c3ccccc3)CC2)c2ccccc21,-29,31*,-2,i,-18,-8
Cn1cccc1/C=C1\CC(C(C)(C)C)C/C(=C\c2cccn2C)C1=O (stereo not drawn),21,-1,25,+,3,-2
CCOC(=O)CC1C(=O)NCCN1c1nc2ccc(C)cn2c(=O)c1/C=C1\SC(=S)N(CC(C)C)C1=O (stereo not drawn),42*,2,-10,+,-4,5
SMILES,SKN-1 inh,CHRM1 antagonist,ATG4B inhibitor,Myeloid diff MLP,M1 PAM,CHRM1 agonist
COc1ccc(CCC(C)NC2C3CC4CC(C3)CC2C4)cc1 (stereo not drawn),2,99*,-3,i,-22,-7
CCN(CC)CCC#CC(O)(c1ccccc1)c1ccccc1,-2,99*,-6,i,-27,-11
CCOC(=O)[C@H]1[C@H]2COc3ccc(Cl)cc3[C@@H]2N2C(=O)CN(Cc3ccco3)C(=O)[C@@]12C,-1,-13,0,i,19,4
CCOC(=O)Nc1ccc2c(c1)N(C(=O)CN1CCN(C)CC1)c1ccccc1CC2,10,22,-2,i,-20,-8
COc1cc2c(C#N)c(N3CCCC3)nc(N)c2c(N)n1,17,-11,36,i,4,-2
O=C(CCCc1nc(-c2ccc(Cl)cc2)no1)NC1CCCC1,5,37*,-5,i,-11,0
CCC(C)(C)n1nnnc1C(c1cc(OC)ccc1OC)N1CCN(Cc2ccccc2)CC1 (stereo not drawn),-1,-14,-13,i,14,-5
O=C1c2ccccc2CCc2ccc(Br)cc21,36*,2,2,i,3,-6
Cc1ccc(NC(=O)CSc2nccn2Cc2ccccc2)cc1C,8,-4,-6,i,1,-2
CS(=O)(=O)NCCn1ccc2ccccc21,10,-2,-12,i,1,-4
COc1cccc(Nc2ncnc3sc(C)cc23)c1,16,20,2,i,-7,-6
CC(=O)N1c2ccc(S(=O)(=O)N3CCC(C(=O)N4CCCC(C)C4)CC3)cc2CC1C (stereo not drawn),16,2,2,i,0,-1
CCOC(=O)c1c(C)oc2ccc(OCc3cc(C(=O)OC)oc3C)cc12,5,1,6,i,-3,-4
O=c1cc(-c2cccc(Br)c2)nc(-c2ccccc2F)o1,-6,-1,46*,i,1,-6
Cc1cccn2c(=O)c(/C=C(\C#N)S(=O)(=O)c3ccccc3)c(N3CCN(c4ccccc4)CC3)nc12,5,-15,5,i,18,-1
C=CCSc1nnc(CCc2ccccc2)n1N,-2,-11,-2,i,14,0
Cn1c(=O)c2c(nc(CN3CCc4ccccc4C3)n2Cc2cccc(Cl)c2)n(C)c1=O,0,-5,-20,+,-2,-11
COC(=O)CN1C(=S)N(Cc2ccccc2)C(=O)C1CC(=O)Nc1ccc(Br)cc1 (stereo not drawn),39*,-3,-6,i,5,-1
CC1CCN(CC(=O)Nc2ccc(S(=O)(=O)NC3CC3)cc2)CC1,4,74*,4,i,-25,-6

# Source: PubChem (several laboratories)
